DT40 TDP1 CPT: qHTS for Inhibitors of human tyrosyl-DNA phosphodiesterase 1 (TDP1): qHTS in cells in presence of CPT | Potency, µM (top dose mostly 46.2 µM), most hits filed as inhibitors | AID 686979, 2013 | 12% of 420,000 active | chicken DT40 Tdp1-/-;hTDP1 cells + 20 nM CPT, ATP luminescence, 48 h; also: nearly all actives have a fitted effect of over 55% in size
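Cell growth measured by CellTiter-Glo luminescence after a minimum 48 h, 37 C compound exposure with 20 nM CPT in Tdp1-knockout DT40 cells stably expressing hTDP1, seeded 400/well; qHTS titration format.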
ELG1 repair inh: qHTS screen for small molecules that inhibit ELG1-dependent DNA repair in human embryonic kidney (HEK293T) cells expressing luciferase-tagged ELG1. HEK293T ELG1-luciferase reporter, luminescence, 16 h; DNA damage induced by 5-fluorouridine. Potency, µM (highest dose often 46.1 µM), hits mostly inhibitors. 2.3% of 330,000 active. AID 504467, 2011; also: nearly all actives have a fitted effect of over 55% in size
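5-Fluorouridine DNA damage + compound/DMSO, 2,000 cells/well, 16 h, 37 °C/5% CO2. ONE-Glo, 30 min RT, luminescence. Readout = decrease in reporter signal.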
HT1080NT lethal: qHTS for induction of synthetic lethality in tumor cells producing 2HG: qHTS for the HT-1080-NT fibrosarcoma cell line; 1.6% of 360,000 active; HT-1080-NT fibrosarcoma viability, CellTiter-Glo ATP luminescence, 48 h; Potency, µM (series often up to 46.1 µM), most hits filed as cytotoxic;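 also: NT is the 2HG producing partner of a matched IDH1 knockdown line; nearly all actives have a fitted effect of over 55% in size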
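Viability of the 2HG-overproducing fibrosarcoma line after 48 hours of compound exposure at 37 degrees C was determined by luminescence with CellTiter-Glo, and concentration-effect curves were then fitted and categorized.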
TDP1 cell noCPT: qHTS for Inhibitors of human tyrosyl-DNA phosphodiesterase 1 (TDP1): qHTS in cells in absence of CPT; DT40 Tdp1-/- hTDP1 cells, no CPT, ATP luminescence, 48 h; 15% of 420,000 active; AID 686978, 2013; Potency, µM (titrated, usually from 46.2 µM), hits mostly inhibitors; also: nearly all actives have a fitted effect of over 55% in size
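DT40 Tdp1-/-;hTDP1 cells, no CPT (DMSO vehicle only), 400 cells/well; compounds pin-transferred; ≥48 hr, 37 °C; CellTiter-Glo 30 min RT dark, luminescence read.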
HT1080 IDH1KD tx: qHTS for induction of synthetic lethality in tumor cells producing 2HG: qHTS for the HT-1080-IDH1KD cell line | HT-1080 IDH1 knockdown viability, ATP luminescence, 48 h | 2% of 360,000 active | AID 686971, 2013 | Potency, µM (series often up to 46.1 µM), hits mostly cytotoxic
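% activity derives from luminescence (CellTiter-Glo), normalised to DMSO and no-cell wells. HT-1080-IDH1KD cells, 750/well, had 48 h compound exposure at 37 °C.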
IL1B secr inh: qHTS for Inhibitors of Inflammasome Signaling: IL-1-beta AlphaLISA Primary Screen; 4.7% of 360,000 active; activity change, % at 57.5 µM; THP-1 LPS/ATP IL-1B secretion, AlphaLISA, 16 h; active compounds read low; AID 743279, 2014; in the data active = activity change below about -50%; inconclusive = mostly about -30% to -49%
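Secreted IL-1B measured by AlphaLISA bead assay after 16 h compound exposure of THP-1 cells; compounds (final up to 57.5 uM) added 1 h before LPS (250 ng/mL) and ATP (1.25 mM) stimulation; lower signal means less secretion.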
Of the large screens only hits and unclear results are named; the others gave an inactive call. An excerpt weighted towards active compounds, which were near 19% of everything screened. Unless noted, calls follow the shape of the dose curve; as a rule, active = well fitted curve in the direction sought with a large enough effect; inconclusive = small, poorly fitted or top-dose-only effect, or another doubt; inactive = no such curve, though single readings can be large; an effect the other way counts as inactive or inconclusive.

C=C1Nc2ccccc2C(=O)N1c1ccc(C(=O)N2CCN(C(=O)c3ccco3)CC2)cc1	none (no result: ELG1 repair inh, HT1080NT lethal, HT1080 IDH1KD tx, IL1B secr inh)
O=C(N/N=C/c1ccccn1)c1cc(-c2ccc(Br)cc2)nc2ccccc12	DT40 TDP1 CPT 2.59µM, ELG1 repair inh inconclusive, HT1080NT lethal inconclusive, TDP1 cell noCPT 1.84µM, HT1080 IDH1KD tx inconclusive, IL1B secr inh -95.7
Cc1nc(C)n(CC(=O)N2CCCC(C(=O)c3ccc(Cl)cc3C)C2)n1 (stereo unspecified)	DT40 TDP1 CPT 0.41µM, TDP1 cell noCPT 18µM
COCCCN1C(=O)C(CC(=O)NC2CC2)CC(C(=O)N(C(C)C)C(C)C)=C1C (stereo unspecified)	none (no result: ELG1 repair inh)
FC(F)(F)c1ccc(CN2C[C@@H]3C(c4ccc(C(F)(F)F)cc4)C4(c5cccnc5)CC3(C4)[C@H]2c2ccccc2)cc1 (stereo partly specified)	DT40 TDP1 CPT 15µM, TDP1 cell noCPT 15µM
O=C(CCCn1c(=O)c2ccccc2n(CC(=O)Nc2ccc(F)cc2F)c1=O)NCc1ccccc1Cl	DT40 TDP1 CPT 16µM, TDP1 cell noCPT inconclusive (no result: ELG1 repair inh, HT1080NT lethal, HT1080 IDH1KD tx, IL1B secr inh)
CCOC(=O)C1CCN(C(=O)Nc2ccc(OC(F)(F)F)cc2)CC1	TDP1 cell noCPT inconclusive (no result: IL1B secr inh)
CCc1ccc(CN2CCCC(CNC(=O)c3cccc(OC)c3OC)C2)cc1 (stereo unspecified)	none
COC(=O)c1ccc(-c2ccc(Cl)cc2)nc1C	ELG1 repair inh inconclusive, TDP1 cell noCPT inconclusive
CCCCCCC[n+]1ccc(/C=C/c2c[nH]c3ccccc23)cc1	DT40 TDP1 CPT 0.282µM, TDP1 cell noCPT 0.316µM (no result: ELG1 repair inh, HT1080NT lethal, HT1080 IDH1KD tx, IL1B secr inh)
Cc1ccc(S(=O)(=O)c2nc(-c3ccc(F)cc3)oc2N2CCN(c3ccccc3)CC2)cc1	DT40 TDP1 CPT inconclusive, TDP1 cell noCPT 18µM (no result: ELG1 repair inh, HT1080NT lethal, HT1080 IDH1KD tx, IL1B secr inh)
CCCc1nc2c(C)cc(Br)cn2c1Cc1cccc(F)c1	DT40 TDP1 CPT inconclusive, HT1080NT lethal inconclusive, TDP1 cell noCPT inconclusive, HT1080 IDH1KD tx inconclusive (no result: ELG1 repair inh)
CCSc1ccc2c(c1)N(CCCN1CCN(C)CC1)c1ccccc1S2	DT40 TDP1 CPT 25.9µM, ELG1 repair inh inconclusive, HT1080NT lethal 18.4µM, TDP1 cell noCPT inconclusive, HT1080 IDH1KD tx inconclusive, IL1B secr inh -57.5
Cc1cc(C)c(NC(=O)Cn2c(=O)n(CCC(=O)NCc3ccc4c(c3)OCO4)c(=O)c3ccccc32)c(C)c1	none (no result: ELG1 repair inh, HT1080NT lethal, HT1080 IDH1KD tx, IL1B secr inh)
Cc1ccc(N2CCN(S(=O)(=O)c3nnc(NC(=O)c4cccc(F)c4)s3)CC2)cc1	DT40 TDP1 CPT 18µM, TDP1 cell noCPT 15µM (no result: ELG1 repair inh, HT1080NT lethal, HT1080 IDH1KD tx, IL1B secr inh)
COc1cccc(N2CCN(C(=O)C3CCN(S(=O)(=O)c4cccs4)CC3)CC2)c1	DT40 TDP1 CPT inconclusive, TDP1 cell noCPT 13µM
CCCNC(=O)C1(C)CCCN(C(=O)c2cc(C)nn2C(C)(C)C)C1 (stereo unspecified)	DT40 TDP1 CPT 11.6µM, TDP1 cell noCPT inconclusive, HT1080 IDH1KD tx inconclusive (no result: ELG1 repair inh)
COC(=O)c1cc2oc3ccccc3c2n1CC(=O)Nc1cc(OC)cc(OC)c1	none (no result: ELG1 repair inh, HT1080NT lethal, HT1080 IDH1KD tx, IL1B secr inh)
O=C(c1cccc(S(=O)(=O)N2CCN(c3ccccc3)CC2)c1)N1CCCC(C(F)(F)F)C1 (stereo unspecified)	DT40 TDP1 CPT 7.3µM, ELG1 repair inh inconclusive, HT1080NT lethal inconclusive, TDP1 cell noCPT 5.2µM
CSC1=C(C#N)C(=O)NC(c2ccc(Cl)cc2)S1 (stereo unspecified)	DT40 TDP1 CPT inconclusive, TDP1 cell noCPT 16.4µM, IL1B secr inh inconclusive
CC(C)(C)OC(=O)N1CCC(c2c(C(=O)NC3CC3)cnn2-c2ccc(Cl)cc2)CC1	DT40 TDP1 CPT inconclusive
CCC(C)NC(=O)Cn1c(=O)n(-c2ccc(C)c(C)c2)c(=O)c2c(C)c(C(=O)N(CC)CC)sc21 (stereo unspecified)	none (no result: ELG1 repair inh, HT1080NT lethal, HT1080 IDH1KD tx, IL1B secr inh)
COC(CN(C(=O)CCl)C(C(=O)NC1CCCCC1)c1ccc(Cl)cc1)OC (stereo unspecified)	DT40 TDP1 CPT 5.2µM, TDP1 cell noCPT 3.3µM, IL1B secr inh inconclusive
